Results published in PubChem BioAssay (NCI).
Compounds without any hit were thinned out: in the full panel of roughly 79,000, 15% have a hit. Values without a mark were called inactive. Rule as the data show it: active = growth inhibition above about 70%; inactive = the rest.

Experiment: NCI Yeast Anticancer Drug Screen. Data for the sgs1 mgt1 strain (AID 161);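 also: 0% = growth of cultures given vehicle only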
Conditions: S. cerevisiae sgs1 mgt1 strain, at 50.0 µM, stronger effect = higher value
Method in brief: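 Mutant yeast exposed to compound; growth scored against vehicle-only wells.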
`OCC(CBr)(CBr)CBr` gave a growth inhibition of 8.25%.
For `COc1cc(C(c2cc3c(cc2OC(C)=O)OCO3)C(C(C)=O)C(C)=O)cc(OC)c1OC` (stereo not given), the growth inhibition was -5.1%.
With `COc1ccc2c(c1)CCCN2C(N)=Nc1ccc([N+](=O)[O-])cc1` the growth inhibition was -1.45%.
In the case of `Cc1cc(S(=O)(=O)Nc2n[nH]c(Nc3ccccc3)n2)c(S)cc1Cl`, the growth inhibition is reported as -13.8%.
Compound `O=C(O)c1ccc2c(c1)CC1(C2)Cc2ccccc2C1=O` (stereo not given) has a growth inhibition of -8.2%.
Compound `O=c1[nH]c2cc(Cl)ccc2nc1/C=C(\O)c1ccc(O)cc1` has a growth inhibition of 0.2%.
`CCNCCCCNCC` gave a growth inhibition of -18.6%.
For `CCN(CC)C1=Nc2ccccc2N(c2ccccc2)C(SC)=C1`, the growth inhibition was 6.15%.
In the case of `C[N+](C)(C)C1C2(CCCCC2)NC(=O)C12CCCCC2` (stereo not given), the growth inhibition is reported as -11.5%.
In the case of `COc1cc2c(cc1OC)C(C#N)(C(c1ccccc1)c1ccccc1)N(C(=O)c1ccccc1)C=C2` (stereo not given), the growth inhibition is reported as 1.35%.
With `c1ccc2c(c1)Oc1ccccc1S2` the growth inhibition was -0.15%.
In the case of `Oc1ccc2ccccc2c1CNC1CCCCC1`, the growth inhibition is reported as -9.05%.
With `CCN(CC)CCOC(=O)Cc1cccc2c(=O)cc(-c3ccc(OC)cc3)oc12` the growth inhibition was -12.4%.
`CCC(CC)(C[NH-])C[NH-].[Cl][Pt+2][Cl]` showed a growth inhibition of 10%.
`COc1cc(Nc2cnc3cc(N)ccc3n2)cc(OC)c1OC` showed a growth inhibition of -31.2%.
`O=c1[nH]c(=O)n(C2CC(O)C(CO)O2)cc1OC/C=C/Cc1ccccc1` (stereo not given) showed a growth inhibition of 0.95%.
In the case of `CC1=N/C(=C/c2ccc3c(c2)OCO3)C(=O)O1`, the growth inhibition is reported as 6.05%.
`CCOC(=O)C(SC(Cl)(S(=O)(=O)c1ccccc1)S(=O)(=O)c1ccccc1)C(=O)OCC` gave a growth inhibition of -4.75%.
In the case of `CC/C=C(\C)C(C#N)(CCC)C(=O)OCC` (stereo not given), the growth inhibition is reported as -20.9%.
`C/C(=N\Nc1ccc([N+](=O)[O-])cn1)c1ccccn1` showed a growth inhibition of 25.4%.
In the case of `N#Cc1c(C(F)(F)F)cc(-c2cccs2)nc1SC(C(=O)Nc1c(F)cccc1F)c1ccccc1` (stereo not given), the growth inhibition is reported as 23%.
`CC1OC(c2ccc3c(c2O)C(=O)C2=C(C3=O)C3(O)C(=O)CC(C)(O)CC3(O)C=C2)CC(O)C1O` (stereo not given) showed a growth inhibition of -19.4%.
Work on `Cc1n[nH]c2ccccc2c1=O` yielded a growth inhibition of -21.6%.
Work on `Cc1cc(N2CCCCC2)nc2ccc(Cc3ccc4nc(N5CCCCC5)cc(C)c4c3)cc12` yielded a growth inhibition of -27.9%.
With `Oc1ccc2c(c1)CCC2` the growth inhibition was -1.3%.
Compound `COc1c(NC(=O)c2c(Br)c(Br)c(Br)c(Br)c2C(=O)O)cccc1[N+](=O)[O-]` has a growth inhibition of 7.65%.
`COc1nc2[nH]ccc2c(=O)n1C` showed a growth inhibition of -9.1%.
`OC1CCC2CCCCC2C1` (stereo not given) gave a growth inhibition of -15.4%.
With `CC(C)/C=C1\CCC(CN(C)C)C1=O` (stereo not given) the growth inhibition was 68.8%.
For `OCc1ccccc1C(c1ccc(O)cc1)c1ccc(O)cc1`, the growth inhibition was 28.9%.
Compound `CC1CCC2C(C(=O)O[C@H]3C4CCO[C@@H](OC5OC(CO)C(O)C(O)C5O)C4[C@@]4(CO)O[C@@H]34)=CO[C@@H](OC3OC(CO)C(O)C(O)C3O)C12` (stereo not given in full) has a growth inhibition of 5.9%.
`C=CCCCCC1CCC2CCC(CCCCC=C)N12` (stereo not given) showed a growth inhibition of 38.6%.
For `O=[n+]1c(-c2ccccc2)c(-c2ccccc2)n([O-])c2cc3ccccc3cc21`, the growth inhibition was 12.2%.
Compound `O=C(Nc1nc2ccc([N+](=O)[O-])cc2s1)C(=O)C(C(=O)c1ccccc1F)C1OC(=O)c2ccccc21` (stereo not given) has a growth inhibition of 59.5%.
With `O=c1c2cc([N+](=O)[O-])ccc2[nH]n1Cc1ccccn1` the growth inhibition was -19.6%.
`COc1cc(C[S+]2CCCC2)c(SC)cc1C[S+]1CCCC1` showed a growth inhibition of 40.2%.
Work on `O=C(NNC(=O)C(F)(F)F)C(F)(F)F` yielded a growth inhibition of -5.1%.
Compound `COC(=O)C1(C(=O)OC)O[C@@H](c2ccccc2)[C@H]2C(=O)N(C)C(=O)[C@H]21` has a growth inhibition of 7.45%.
For `CC(=O)NC1C(SC(=O)NCCCl)OC(COC(C)=O)C(OC(C)=O)C1OC(C)=O` (stereo not given), the growth inhibition was -3.2%.
In the case of `CS(=O)(=O)OCCC(O)COS(C)(=O)=O` (stereo not given), the growth inhibition is reported as 9.45%.

Experiment: NCI Yeast Anticancer Drug Screen. Data for the cln2 rad14 strain (AID 165);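 also: 0% = growth equal to vehicle treated cultures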
Conditions: S. cerevisiae cln2 rad14 strain, at 50.0 µM, stronger effect = higher value
Method in brief: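 Test compounds were added to cln2 rad14 yeast cultures; inhibition of growth was then determined by comparison with vehicle treatment.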
In the case of `OCC(CBr)(CBr)CBr`, the growth inhibition is reported as 19.3%.
Work on `COc1cc(C(c2cc3c(cc2OC(C)=O)OCO3)C(C(C)=O)C(C)=O)cc(OC)c1OC` (stereo not given) yielded a growth inhibition of -4%.
Compound `COc1ccc2c(c1)CCCN2C(N)=Nc1ccc([N+](=O)[O-])cc1` has a growth inhibition of -55.8%.
`Cc1cc(S(=O)(=O)Nc2n[nH]c(Nc3ccccc3)n2)c(S)cc1Cl` showed a growth inhibition of 9.6%.
In the case of `O=C(O)c1ccc2c(c1)CC1(C2)Cc2ccccc2C1=O` (stereo not given), the growth inhibition is reported as -14.2%.
Work on `O=c1[nH]c2cc(Cl)ccc2nc1/C=C(\O)c1ccc(O)cc1` yielded a growth inhibition of 7.05%.
With `CCNCCCCNCC` the growth inhibition was 8.1%.
For `CCN(CC)C1=Nc2ccccc2N(c2ccccc2)C(SC)=C1`, the growth inhibition was -6.45%.
`C[N+](C)(C)C1C2(CCCCC2)NC(=O)C12CCCCC2` (stereo not given) gave a growth inhibition of -3.1%.
Work on `COc1cc2c(cc1OC)C(C#N)(C(c1ccccc1)c1ccccc1)N(C(=O)c1ccccc1)C=C2` (stereo not given) yielded a growth inhibition of -1.15%.
`c1ccc2c(c1)Oc1ccccc1S2` gave a growth inhibition of 3.85%.
`Oc1ccc2ccccc2c1CNC1CCCCC1` gave a growth inhibition of -26.1%.
Work on `CCN(CC)CCOC(=O)Cc1cccc2c(=O)cc(-c3ccc(OC)cc3)oc12` yielded a growth inhibition of 8.9%.
Work on `CCC(CC)(C[NH-])C[NH-].[Cl][Pt+2][Cl]` yielded a growth inhibition of 16.2%.
`COc1cc(Nc2cnc3cc(N)ccc3n2)cc(OC)c1OC` showed a growth inhibition of -16.2%.
Work on `O=c1[nH]c(=O)n(C2CC(O)C(CO)O2)cc1OC/C=C/Cc1ccccc1` (stereo not given) yielded a growth inhibition of 7.75%.
With `CC1=N/C(=C/c2ccc3c(c2)OCO3)C(=O)O1` the growth inhibition was -24.9%.
Work on `CCOC(=O)C(SC(Cl)(S(=O)(=O)c1ccccc1)S(=O)(=O)c1ccccc1)C(=O)OCC` yielded a growth inhibition of -8.75%.
In the case of `CC/C=C(\C)C(C#N)(CCC)C(=O)OCC` (stereo not given), the growth inhibition is reported as -0.75%.
In the case of `C/C(=N\Nc1ccc([N+](=O)[O-])cn1)c1ccccn1`, the growth inhibition is reported as 5.6%.
Work on `N#Cc1c(C(F)(F)F)cc(-c2cccs2)nc1SC(C(=O)Nc1c(F)cccc1F)c1ccccc1` (stereo not given) yielded a growth inhibition of 20.2%.
Work on `CC1OC(c2ccc3c(c2O)C(=O)C2=C(C3=O)C3(O)C(=O)CC(C)(O)CC3(O)C=C2)CC(O)C1O` (stereo not given) yielded a growth inhibition of -8.1%.
`Cc1n[nH]c2ccccc2c1=O` showed a growth inhibition of -18.1%.
`Cc1cc(N2CCCCC2)nc2ccc(Cc3ccc4nc(N5CCCCC5)cc(C)c4c3)cc12` showed a growth inhibition of -16.4%.
`Oc1ccc2c(c1)CCC2` showed a growth inhibition of 8%.
In the case of `COc1c(NC(=O)c2c(Br)c(Br)c(Br)c(Br)c2C(=O)O)cccc1[N+](=O)[O-]`, the growth inhibition is reported as -4.2%.
For `COc1nc2[nH]ccc2c(=O)n1C`, the growth inhibition was 10.3%.
Work on `OC1CCC2CCCCC2C1` (stereo not given) yielded a growth inhibition of -25.1%.
For `CC(C)/C=C1\CCC(CN(C)C)C1=O` (stereo not given), the growth inhibition was 31.4%.
In the case of `OCc1ccccc1C(c1ccc(O)cc1)c1ccc(O)cc1`, the growth inhibition is reported as 18%.
Compound `CC1CCC2C(C(=O)O[C@H]3C4CCO[C@@H](OC5OC(CO)C(O)C(O)C5O)C4[C@@]4(CO)O[C@@H]34)=CO[C@@H](OC3OC(CO)C(O)C(O)C3O)C12` (stereo not given in full) has a growth inhibition of 22.2%.
`C=CCCCCC1CCC2CCC(CCCCC=C)N12` (stereo not given) gave a growth inhibition of 42.5%.
Compound `O=[n+]1c(-c2ccccc2)c(-c2ccccc2)n([O-])c2cc3ccccc3cc21` has a growth inhibition of -24.6%.
`O=C(Nc1nc2ccc([N+](=O)[O-])cc2s1)C(=O)C(C(=O)c1ccccc1F)C1OC(=O)c2ccccc21` (stereo not given) gave a growth inhibition of 25.6%.
With `O=c1c2cc([N+](=O)[O-])ccc2[nH]n1Cc1ccccn1` the growth inhibition was 9.45%.
In the case of `COc1cc(C[S+]2CCCC2)c(SC)cc1C[S+]1CCCC1`, the growth inhibition is reported as 27.5%.
For `O=C(NNC(=O)C(F)(F)F)C(F)(F)F`, the growth inhibition was -10%.
Work on `COC(=O)C1(C(=O)OC)O[C@@H](c2ccccc2)[C@H]2C(=O)N(C)C(=O)[C@H]21` yielded a growth inhibition of 8.8%.
`CC(=O)NC1C(SC(=O)NCCCl)OC(COC(C)=O)C(OC(C)=O)C1OC(C)=O` (stereo not given) gave a growth inhibition of -16.8%.
With `CS(=O)(=O)OCCC(O)COS(C)(=O)=O` (stereo not given) the growth inhibition was -55%.
